# Results reported in publication PMC11006913.
# What was measured:
# Assay in all cases: PBM; 200 nM protein, PBS
# Conditions in all cases: dsDNA, one strand shown
# HOXA4 [1] = target: HOXA4 (Homo sapiens, UniProt Q00056 201-287, W262R)
# HOXA4 [2] = target: HOXA4 (Homo sapiens, UniProt Q00056 201-287, R217L)
# ALX3 [3] = target: ALX3 (Homo sapiens, UniProt O95076 139-225, N203Q)
# HOXA4 [4] = target: HOXA4 (Homo sapiens, UniProt Q00056 201-287)
# ALX3 [5] = target: ALX3 (Homo sapiens, UniProt O95076 139-225)
# Sequence of ALX3 (Homo sapiens, UniProt O95076 139-225) (O95076 139-225): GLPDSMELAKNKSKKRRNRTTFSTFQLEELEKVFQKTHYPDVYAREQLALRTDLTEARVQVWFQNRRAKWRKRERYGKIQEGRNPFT
# ALX3 [6] = target: ALX3 (Homo sapiens, UniProt O95076 139-225, L168Q)
# Sequence of ALX3 (Homo sapiens, UniProt O95076 139-225, L168Q) (O95076 139-225 L168Q): as the sequence (O95076 139-225) above, with L30Q counted along it
# ALX3 [7] = target: ALX3 (Homo sapiens, UniProt O95076 139-225, L168V)
# Sequence of ALX3 (Homo sapiens, UniProt O95076 139-225, L168V) (O95076 139-225 L168V): as the sequence (O95076 139-225) above, with L30V counted along it
# HOXA4 [8] = target: HOXA4 (Homo sapiens, UniProt Q00056 201-287, W262F)
# Sequence of HOXA4 (Homo sapiens, UniProt Q00056 201-287, W262F) (Q00056 201-287 W262F): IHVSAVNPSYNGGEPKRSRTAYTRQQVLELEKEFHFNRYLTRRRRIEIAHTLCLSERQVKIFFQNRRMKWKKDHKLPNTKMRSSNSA
# ALX3 [9] = target: ALX3 (Homo sapiens, UniProt O95076 139-225, N203S)
# Sequence of ALX3 (Homo sapiens, UniProt O95076 139-225, N203S) (O95076 139-225 N203S): as the sequence (O95076 139-225) above, with N65S counted along it
# PROP1 [10] = target: PROP1 (Homo sapiens, UniProt O75360 56-141)
# Sequence of PROP1 (Homo sapiens, UniProt O75360 56-141) (O75360 56-141): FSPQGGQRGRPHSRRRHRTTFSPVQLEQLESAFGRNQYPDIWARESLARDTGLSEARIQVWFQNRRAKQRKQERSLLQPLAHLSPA
# PROP1 [11] = target: PROP1 (Homo sapiens, UniProt O75360 56-141, R99H)
# Sequence of PROP1 (Homo sapiens, UniProt O75360 56-141, R99H) (O75360 56-141 R99H): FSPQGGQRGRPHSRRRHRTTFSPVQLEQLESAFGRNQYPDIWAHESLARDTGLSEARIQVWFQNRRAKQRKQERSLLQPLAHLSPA
# PROP1 [12] = target: PROP1 (Homo sapiens, UniProt O75360 56-141, F88S)
# Sequence of PROP1 (Homo sapiens, UniProt O75360 56-141, F88S) (O75360 56-141 F88S): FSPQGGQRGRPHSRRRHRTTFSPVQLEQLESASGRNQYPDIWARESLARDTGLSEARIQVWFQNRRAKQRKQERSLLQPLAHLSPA
# NKX2-6 = target: T1, NKX2-6 (Homo sapiens, UniProt A6NCS4 118-204, R150C)
# T1 sequence: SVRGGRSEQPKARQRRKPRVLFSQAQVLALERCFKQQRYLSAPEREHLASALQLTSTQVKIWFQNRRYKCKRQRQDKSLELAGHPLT
# HOXA2 [13] = target: HOXA2 (Homo sapiens, UniProt O43364 129-215, R185T)
# Sequence of HOXA2 (Homo sapiens, UniProt O43364 129-215, R185T) (O43364 129-215 R185T): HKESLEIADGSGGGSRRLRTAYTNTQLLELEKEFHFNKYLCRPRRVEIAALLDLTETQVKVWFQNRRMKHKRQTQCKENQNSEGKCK
# HOXA2 [14] = target: HOXA2 (Homo sapiens, UniProt O43364 129-215, R185K)
# Sequence of HOXA2 (Homo sapiens, UniProt O43364 129-215, R185K) (O43364 129-215 R185K): as the sequence (O43364 129-215 R185T) above, with T57K counted along it
# HOXA2 [15] = target: HOXA2 (Homo sapiens, UniProt O43364 129-215, Y150S)
# Sequence of HOXA2 (Homo sapiens, UniProt O43364 129-215, Y150S) (O43364 129-215 Y150S): as the sequence (O43364 129-215 R185T) above, with Y22S, T57R counted along it
# HOXA2 [16] = target: HOXA2 (Homo sapiens, UniProt O43364 129-215)
# Sequence of HOXA2 (Homo sapiens, UniProt O43364 129-215) (O43364 129-215): as the sequence (O43364 129-215 R185T) above, with T57R counted along it
# MSX2 [17] = target: MSX2 (Homo sapiens, UniProt P35548 130-214, R199I)
# Sequence of MSX2 (Homo sapiens, UniProt P35548 130-214, R199I) (P35548 130-214 R199I): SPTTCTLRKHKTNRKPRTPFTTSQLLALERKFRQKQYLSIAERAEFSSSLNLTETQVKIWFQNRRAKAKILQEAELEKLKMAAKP
# MSX2 [18] = target: MSX2 (Homo sapiens, UniProt P35548 130-214)
# Sequence of MSX2 (Homo sapiens, UniProt P35548 130-214) (P35548 130-214): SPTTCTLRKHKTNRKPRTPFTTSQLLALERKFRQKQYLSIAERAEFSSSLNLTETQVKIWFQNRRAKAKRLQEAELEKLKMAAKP
# MSX2 [19] = target: MSX2 (Homo sapiens, UniProt P35548 130-214, F161Y)
# Sequence of MSX2 (Homo sapiens, UniProt P35548 130-214, F161Y) (P35548 130-214 F161Y): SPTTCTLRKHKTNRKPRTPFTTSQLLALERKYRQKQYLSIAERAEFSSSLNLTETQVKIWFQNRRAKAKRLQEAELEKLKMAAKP
# PITX2 = PITX2 (Homo sapiens, UniProt Q99697 72-157)
# VAX1 [20] = target: VAX1 (Homo sapiens, UniProt Q5SQQ9 86-172)
# Sequence of VAX1 (Homo sapiens, UniProt Q5SQQ9 86-172) (Q5SQQ9 86-172): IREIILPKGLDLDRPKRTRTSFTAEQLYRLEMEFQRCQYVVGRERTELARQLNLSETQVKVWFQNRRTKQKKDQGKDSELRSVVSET
# VAX1 [21] = target: VAX1 (Homo sapiens, UniProt Q5SQQ9 86-172, T142I)
# Sequence of VAX1 (Homo sapiens, UniProt Q5SQQ9 86-172, T142I) (Q5SQQ9 86-172 T142I): as the sequence (Q5SQQ9 86-172) above, with T57I counted along it
# VAX1 [22] = target: VAX1 (Homo sapiens, UniProt Q5SQQ9 86-172, K157R)
# Sequence of VAX1 (Homo sapiens, UniProt Q5SQQ9 86-172, K157R) (Q5SQQ9 86-172 K157R): as the sequence (Q5SQQ9 86-172) above, with K72R counted along it
# HOXD13 [23] = target: HOXD13 (Homo sapiens, UniProt P35453 263-343)
# Sequence of HOXD13 (Homo sapiens, UniProt P35453 263-343) (P35453 263-343): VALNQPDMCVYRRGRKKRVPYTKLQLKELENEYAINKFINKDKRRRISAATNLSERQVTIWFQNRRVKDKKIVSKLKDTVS
# HOXC9 [24] = target: HOXC9 (Homo sapiens, UniProt P31274 178-260, K195R)
# Sequence of HOXC9 (Homo sapiens, UniProt P31274 178-260, K195R) (P31274 178-260 K195R): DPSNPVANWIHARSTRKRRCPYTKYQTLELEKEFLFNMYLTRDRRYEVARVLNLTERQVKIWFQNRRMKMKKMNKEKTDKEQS
# HOXB6 [25] = target: HOXB6 (Homo sapiens, UniProt P17509 132-218, K202E)
# Sequence of HOXB6 (Homo sapiens, UniProt P17509 132-218, K202E) (P17509 132-218 K202E): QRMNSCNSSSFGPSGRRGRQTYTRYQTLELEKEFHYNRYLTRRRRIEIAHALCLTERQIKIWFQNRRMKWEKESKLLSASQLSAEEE
# HOXC9 [26] = target: HOXC9 (Homo sapiens, UniProt P31274 178-260)
# Sequence of HOXC9 (Homo sapiens, UniProt P31274 178-260) (P31274 178-260): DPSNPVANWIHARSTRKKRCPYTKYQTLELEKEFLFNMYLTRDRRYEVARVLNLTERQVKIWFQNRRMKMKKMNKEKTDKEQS
# HOXC9 [27] = target: HOXC9 (Homo sapiens, UniProt P31274 178-260, R193K)
# Sequence of HOXC9 (Homo sapiens, UniProt P31274 178-260, R193K) (P31274 178-260 R193K): as the sequence (P31274 178-260) above, with R16K counted along it
# HOXC9 [28] = target: HOXC9 (Homo sapiens, UniProt P31274 178-260, R222W)
# Sequence of HOXC9 (Homo sapiens, UniProt P31274 178-260, R222W) (P31274 178-260 R222W): as the sequence (P31274 178-260) above, with R45W counted along it
# HOXB6 [29] = target: HOXB6 (Homo sapiens, UniProt P17509 132-218)
# Sequence of HOXB6 (Homo sapiens, UniProt P17509 132-218) (P17509 132-218): as the sequence (P17509 132-218 K202E) above, with E71K counted along it
# HOXC10 [30] = target: HOXC10 (Homo sapiens, UniProt Q9NYD6 254-340)
# Sequence of HOXC10 (Homo sapiens, UniProt Q9NYD6 254-340) (Q9NYD6 254-340): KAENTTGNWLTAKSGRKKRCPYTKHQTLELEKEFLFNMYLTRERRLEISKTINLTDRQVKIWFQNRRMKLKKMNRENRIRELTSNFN
# HOXD13 [31] = target: HOXD13 (Homo sapiens, UniProt P35453 263-343, T313R)
# Sequence of HOXD13 (Homo sapiens, UniProt P35453 263-343, T313R) (P35453 263-343 T313R): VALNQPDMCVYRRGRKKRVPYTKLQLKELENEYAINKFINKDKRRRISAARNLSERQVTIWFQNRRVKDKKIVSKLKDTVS
# HOXC10 [32] = target: HOXC10 (Homo sapiens, UniProt Q9NYD6 254-340, K271E)
# Sequence of HOXC10 (Homo sapiens, UniProt Q9NYD6 254-340, K271E) (Q9NYD6 254-340 K271E): as the sequence (Q9NYD6 254-340) above, with K18E counted along it
# HOXD13 [33] = target: HOXD13 (Homo sapiens, UniProt P35453 263-343, T313A)
# Sequence of HOXD13 (Homo sapiens, UniProt P35453 263-343, T313A) (P35453 263-343 T313A): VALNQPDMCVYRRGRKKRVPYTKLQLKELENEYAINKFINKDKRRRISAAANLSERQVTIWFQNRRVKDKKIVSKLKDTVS
# Sequence of ALX3 (Homo sapiens, UniProt O95076 139-225, N203Q) (O95076 139-225 N203Q): as the sequence (O95076 139-225) above, with N65Q counted along it
# Sequence of HOXA4 (Homo sapiens, UniProt Q00056 201-287) (Q00056 201-287): as the sequence (Q00056 201-287 W262F) above, with F62W counted along it
# Sequence of HOXA4 (Homo sapiens, UniProt Q00056 201-287, R217L) (Q00056 201-287 R217L): as the sequence (Q00056 201-287 W262F) above, with R17L, F62W counted along it
# Sequence of HOXA4 (Homo sapiens, UniProt Q00056 201-287, W262R) (Q00056 201-287 W262R): as the sequence (Q00056 201-287 W262F) above, with F62R counted along it
sequence,measurement,setting,value
CCGGCTCC,binding signal,HOXA4 [1],"9.74 upbm affinity estimate (log intensity, higher = more binding, comparable within an allelic series)"
same,binding signal,HOXA4 [2],"9.52 upbm affinity estimate (log intensity, higher = more binding, comparable within an allelic series)"
same,binding signal,ALX3 [3],"7.7 upbm affinity estimate (log intensity, higher = more binding, comparable within an allelic series)"
same,binding signal,HOXA4 [4],"9.48 upbm affinity estimate (log intensity, higher = more binding, comparable within an allelic series)"
same,binding signal,ALX3 [5],"7.5 upbm affinity estimate (log intensity, higher = more binding, comparable within an allelic series)"
same,binding signal,ALX3 [6],"7.65 upbm affinity estimate (log intensity, higher = more binding, comparable within an allelic series)"
same,binding signal,ALX3 [7],"7.64 upbm affinity estimate (log intensity, higher = more binding, comparable within an allelic series)"
same,binding signal,HOXA4 [8],"9.75 upbm affinity estimate (log intensity, higher = more binding, comparable within an allelic series)"
same,binding signal,ALX3 [9],"7.7 upbm affinity estimate (log intensity, higher = more binding, comparable within an allelic series)"
CCACGCCC,binding signal,HOXA4 [1],"9.84 upbm affinity estimate (log intensity, higher = more binding, comparable within an allelic series)"
same,binding signal,HOXA4 [2],"9.85 upbm affinity estimate (log intensity, higher = more binding, comparable within an allelic series)"
same,binding signal,HOXA4 [4],"9.64 upbm affinity estimate (log intensity, higher = more binding, comparable within an allelic series)"
same,binding signal,HOXA4 [8],"9.99 upbm affinity estimate (log intensity, higher = more binding, comparable within an allelic series)"
AACTAATA,binding signal,HOXA4 [1],"10.5 upbm affinity estimate (log intensity, higher = more binding, comparable within an allelic series)"
same,binding signal,HOXA4 [2],"11.2 upbm affinity estimate (log intensity, higher = more binding, comparable within an allelic series)"
same,binding signal,ALX3 [3],"8.57 upbm affinity estimate (log intensity, higher = more binding, comparable within an allelic series)"
same,binding signal,HOXA4 [4],"12.5 upbm affinity estimate (log intensity, higher = more binding, comparable within an allelic series)"
same,binding signal,HOXA4 [8],"11 upbm affinity estimate (log intensity, higher = more binding, comparable within an allelic series)"
same,binding signal,ALX3 [9],"8.65 upbm affinity estimate (log intensity, higher = more binding, comparable within an allelic series)"
CCCAGACC,binding signal,HOXA4 [1],"9.9 upbm affinity estimate (log intensity, higher = more binding, comparable within an allelic series)"
same,binding signal,HOXA4 [2],"9.76 upbm affinity estimate (log intensity, higher = more binding, comparable within an allelic series)"
same,binding signal,ALX3 [3],"7.81 upbm affinity estimate (log intensity, higher = more binding, comparable within an allelic series)"
same,binding signal,HOXA4 [4],"9.51 upbm affinity estimate (log intensity, higher = more binding, comparable within an allelic series)"
same,binding signal,ALX3 [5],"7.71 upbm affinity estimate (log intensity, higher = more binding, comparable within an allelic series)"
same,binding signal,PROP1 [10],"6.45 upbm affinity estimate (log intensity, higher = more binding, comparable within an allelic series)"
same,binding signal,PROP1 [11],"6.71 upbm affinity estimate (log intensity, higher = more binding, comparable within an allelic series)"
same,binding signal,ALX3 [6],"7.78 upbm affinity estimate (log intensity, higher = more binding, comparable within an allelic series)"
same,binding signal,ALX3 [7],"7.7 upbm affinity estimate (log intensity, higher = more binding, comparable within an allelic series)"
same,binding signal,PROP1 [12],"6.48 upbm affinity estimate (log intensity, higher = more binding, comparable within an allelic series)"
same,binding signal,HOXA4 [8],"9.84 upbm affinity estimate (log intensity, higher = more binding, comparable within an allelic series)"
same,binding signal,ALX3 [9],"7.84 upbm affinity estimate (log intensity, higher = more binding, comparable within an allelic series)"
CCTTCCCG,binding signal,HOXA4 [1],"9.88 upbm affinity estimate (log intensity, higher = more binding, comparable within an allelic series)"
same,binding signal,HOXA4 [2],"9.86 upbm affinity estimate (log intensity, higher = more binding, comparable within an allelic series)"
same,binding signal,HOXA4 [4],"9.79 upbm affinity estimate (log intensity, higher = more binding, comparable within an allelic series)"
same,binding signal,HOXA4 [8],"9.89 upbm affinity estimate (log intensity, higher = more binding, comparable within an allelic series)"
AGGGACGG,binding signal,HOXA4 [1],"9.81 upbm affinity estimate (log intensity, higher = more binding, comparable within an allelic series)"
same,binding signal,HOXA4 [2],"9.83 upbm affinity estimate (log intensity, higher = more binding, comparable within an allelic series)"
same,binding signal,NKX2-6,"9.6 upbm affinity estimate (log intensity, higher = more binding, comparable within an allelic series)"
same,binding signal,HOXA4 [4],"9.78 upbm affinity estimate (log intensity, higher = more binding, comparable within an allelic series)"
same,binding signal,HOXA4 [8],"9.93 upbm affinity estimate (log intensity, higher = more binding, comparable within an allelic series)"
CACTGGCC,binding signal,HOXA4 [1],"9.86 upbm affinity estimate (log intensity, higher = more binding, comparable within an allelic series)"
same,binding signal,HOXA2 [13],"7.06 upbm affinity estimate (log intensity, higher = more binding, comparable within an allelic series)"
same,binding signal,HOXA4 [2],"9.9 upbm affinity estimate (log intensity, higher = more binding, comparable within an allelic series)"
same,binding signal,HOXA2 [14],"10.5 upbm affinity estimate (log intensity, higher = more binding, comparable within an allelic series)"
same,binding signal,HOXA4 [4],"9.86 upbm affinity estimate (log intensity, higher = more binding, comparable within an allelic series)"
same,binding signal,HOXA2 [15],"10.5 upbm affinity estimate (log intensity, higher = more binding, comparable within an allelic series)"
same,binding signal,HOXA4 [8],"9.96 upbm affinity estimate (log intensity, higher = more binding, comparable within an allelic series)"
same,binding signal,HOXA2 [16],"7.16 upbm affinity estimate (log intensity, higher = more binding, comparable within an allelic series)"
CCTGCTCC,binding signal,HOXA4 [1],"9.98 upbm affinity estimate (log intensity, higher = more binding, comparable within an allelic series)"
same,binding signal,HOXA4 [2],"9.88 upbm affinity estimate (log intensity, higher = more binding, comparable within an allelic series)"
same,binding signal,HOXA4 [4],"9.83 upbm affinity estimate (log intensity, higher = more binding, comparable within an allelic series)"
same,binding signal,HOXA4 [8],"9.97 upbm affinity estimate (log intensity, higher = more binding, comparable within an allelic series)"
GCTGCTCC,binding signal,HOXA4 [1],"9.76 upbm affinity estimate (log intensity, higher = more binding, comparable within an allelic series)"
same,binding signal,HOXA4 [2],"9.74 upbm affinity estimate (log intensity, higher = more binding, comparable within an allelic series)"
same,binding signal,MSX2 [17],"9.39 upbm affinity estimate (log intensity, higher = more binding, comparable within an allelic series)"
same,binding signal,HOXA4 [4],"9.73 upbm affinity estimate (log intensity, higher = more binding, comparable within an allelic series)"
same,binding signal,MSX2 [18],"9.4 upbm affinity estimate (log intensity, higher = more binding, comparable within an allelic series)"
same,binding signal,MSX2 [19],"9.41 upbm affinity estimate (log intensity, higher = more binding, comparable within an allelic series)"
same,binding signal,HOXA4 [8],"9.78 upbm affinity estimate (log intensity, higher = more binding, comparable within an allelic series)"
GCGGTCAC,binding signal,HOXA4 [1],"9.83 upbm affinity estimate (log intensity, higher = more binding, comparable within an allelic series)"
same,binding signal,HOXA4 [2],"9.77 upbm affinity estimate (log intensity, higher = more binding, comparable within an allelic series)"
same,binding signal,PITX2,"7.97 upbm affinity estimate (log intensity, higher = more binding, comparable within an allelic series)"
same,binding signal,HOXA4 [4],"9.75 upbm affinity estimate (log intensity, higher = more binding, comparable within an allelic series)"
same,binding signal,HOXA4 [8],"9.9 upbm affinity estimate (log intensity, higher = more binding, comparable within an allelic series)"
GACTCACC,binding signal,HOXA4 [1],"9.89 upbm affinity estimate (log intensity, higher = more binding, comparable within an allelic series)"
same,binding signal,HOXA4 [2],"9.87 upbm affinity estimate (log intensity, higher = more binding, comparable within an allelic series)"
same,binding signal,HOXA4 [4],"9.79 upbm affinity estimate (log intensity, higher = more binding, comparable within an allelic series)"
same,binding signal,VAX1 [20],"6.98 upbm affinity estimate (log intensity, higher = more binding, comparable within an allelic series)"
same,binding signal,VAX1 [21],"7.2 upbm affinity estimate (log intensity, higher = more binding, comparable within an allelic series)"
same,binding signal,HOXA4 [8],"9.8 upbm affinity estimate (log intensity, higher = more binding, comparable within an allelic series)"
same,binding signal,VAX1 [22],"7.1 upbm affinity estimate (log intensity, higher = more binding, comparable within an allelic series)"
GAGTAATA,binding signal,HOXD13 [23],"10.9 upbm affinity estimate (log intensity, higher = more binding, comparable within an allelic series)"
TAAGATGA,binding signal,HOXC9 [24],"10.9 upbm affinity estimate (log intensity, higher = more binding, comparable within an allelic series)"
same,binding signal,HOXB6 [25],"9.54 upbm affinity estimate (log intensity, higher = more binding, comparable within an allelic series)"
same,binding signal,HOXC9 [26],"10.7 upbm affinity estimate (log intensity, higher = more binding, comparable within an allelic series)"
same,binding signal,ALX3 [3],"8.17 upbm affinity estimate (log intensity, higher = more binding, comparable within an allelic series)"
same,binding signal,HOXC9 [27],"10.9 upbm affinity estimate (log intensity, higher = more binding, comparable within an allelic series)"
same,binding signal,ALX3 [5],"9.17 upbm affinity estimate (log intensity, higher = more binding, comparable within an allelic series)"
same,binding signal,HOXC9 [28],"10.2 upbm affinity estimate (log intensity, higher = more binding, comparable within an allelic series)"
same,binding signal,ALX3 [9],"8.25 upbm affinity estimate (log intensity, higher = more binding, comparable within an allelic series)"
same,binding signal,HOXB6 [29],"10.1 upbm affinity estimate (log intensity, higher = more binding, comparable within an allelic series)"
ATTTACGA,binding signal,HOXC9 [24],"12.4 upbm affinity estimate (log intensity, higher = more binding, comparable within an allelic series)"
same,binding signal,HOXC10 [30],"12.3 upbm affinity estimate (log intensity, higher = more binding, comparable within an allelic series)"
same,binding signal,HOXC9 [26],"12.6 upbm affinity estimate (log intensity, higher = more binding, comparable within an allelic series)"
same,binding signal,HOXD13 [31],"10.9 upbm affinity estimate (log intensity, higher = more binding, comparable within an allelic series)"
same,binding signal,HOXC9 [27],"12.4 upbm affinity estimate (log intensity, higher = more binding, comparable within an allelic series)"
same,binding signal,HOXD13 [23],"12 upbm affinity estimate (log intensity, higher = more binding, comparable within an allelic series)"
same,binding signal,HOXC10 [32],"11.8 upbm affinity estimate (log intensity, higher = more binding, comparable within an allelic series)"
same,binding signal,HOXD13 [33],"11.8 upbm affinity estimate (log intensity, higher = more binding, comparable within an allelic series)"
same,binding signal,HOXC9 [28],"10.9 upbm affinity estimate (log intensity, higher = more binding, comparable within an allelic series)"
